The campaign covered roughly 420,000 compounds. About 64,000 (15%) were called active. About 27% were inconclusive and are not listed. The call rests on the fitted dose curve; in most records, active means well fitted inhibition curve with a large enough effect; inconclusive means small, poorly fitted or top-dose-only effect; inactive means flat fitted curve, though single readings scatter. These entries were drawn from the full list. Where a call stands in place of a potency, no number is given.
Assay: qHTS for Inhibitors of human tyrosyl-DNA phosphodiesterase 1 (TDP1): qHTS in cells in absence of CPT; further: nearly all actives have a fitted effect of over 55% in size
Details: DT40 Tdp1-/- hTDP1 cells, no CPT, ATP luminescence, 48 h; activity change, negative = growth inhibition: at 46.2 µM (top of the series)
Summary of the method: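 Growth kinetics read by CellTiter-Glo luminescence after ≥48 hr at 37 °C. Cells: DT40 Tdp1-/- stably carrying human TDP1, 400 per well, compound exposure in the absence of CPT (DMSO vehicle).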
For `O=C(Nc1ccc(OCC(=O)N2CCOCC2)cc1)c1cc(F)c(F)cc1Cl`, the Potency was “inactive”.
In the case of `CC(=O)C(CC(=O)N1CCCC1)C(=O)Nc1ccc(Cl)cc1` (stereo not drawn), the Potency is reported as “inactive”.
In the case of `NC(=S)NN=C1CCCC(C(F)(F)F)C1` (stereo not drawn), the Potency is reported as 23.1 µM (active).
For `CCOC(=O)CSc1ncc(-c2cccc(Cl)c2)cn1`, the Potency was “inactive”.
In the case of `CCOC(=O)[C@]12CCC=C1N(Cc1cccc3ccccc13)C(=O)[C@H](CC(=O)NCc1cccc(C(F)(F)F)c1)C2`, the Potency is reported as 23.1 µM (active).
For `O=C(/C=C/Sc1ncn[nH]1)c1ccc(Cl)cc1`, the Potency was 2.59 µM (active).
In the case of `Cn1c(C(=O)N2CCC(C(N)=O)CC2)cc2c(=O)n(C)c3ccccc3c21`, the Potency is reported as “inactive”.
In the case of `CCCOC(=O)Nc1sc2c(c1C(=O)OCC)CCC2`, the Potency is reported as “inactive”.
In the case of `CN(Cc1ccccc1)c1nc2c(c(=O)[nH]c(=O)n2C)n1CCSc1nc2ccccc2[nH]1`, the Potency is reported as “inactive”.
In the case of `O=[N+]([O-])c1ccc(C(S(=O)(=O)Cc2ccccc2)S(=O)(=O)Cc2ccccc2)cc1`, the Potency is reported as 18.4 µM (active).
With `Cc1ccc(NC(=O)CSc2nc3c(c(=O)[nH]2)CN(Cc2ccc4c(c2)OCO4)CC3)cc1C` the Potency was “inactive”.
In the case of `CCn1c(SCc2cccc(C(=O)O)c2)nnc1-c1ccc(Cl)cc1`, the Potency is reported as “inactive”.
For `CCc1ccc(NC(=O)C(C)OC(=O)/C=C/c2cccc([N+](=O)[O-])c2)cc1` (stereo not drawn), the Potency was “inactive”.
For `CCOc1ccc(C2=CC(c3ccccc3)n3ncnc3N2)cc1` (stereo not drawn), the Potency was “inactive”.
For `COc1ccc(-c2csc3ncnc(Oc4ccc5c(C)cc(=O)oc5c4)c23)cc1`, the Potency was “inactive”.
In the case of `Cc1cccc(N(Cc2ccccc2)C(=O)c2cc(S(=O)(=O)N3CCOCC3)ccc2F)c1`, the Potency is reported as 18.4 µM (active).
For `CC1CCN(C(=O)c2ccccc2NC(=O)Cc2ccccc2)CC1`, the Potency was “inactive”.
In the case of `CC1CCCN(S(=O)(=O)c2ccc(C(=O)Nc3nnc(-c4ccncc4)o3)cc2)C1` (stereo not drawn), the Potency is reported as 10.3 µM (active).
In the case of `Cc1ccc(S(=O)(=O)N(C)C)cc1NC(=O)/C=C/c1cccs1`, the Potency is reported as “inactive”.
For `Cc1ccc(C)c(N2C(=O)CS/C2=N\NC(=O)c2ccccc2Cl)c1`, the Potency was “inactive”.
For `CC(=O)N1Cc2cc(C(=O)NCc3cccc(F)c3)nc(-c3cccc(C4=CCCCC4)c3)c2[C@H]1CCO`, the Potency was 16.4 µM (active).
For `COc1ccc(-c2ccc3c(c2)C2CC3CCN2CCC#N)cc1` (stereo not drawn), the Potency was 23.1 µM (active).
For `O=C1CC(c2c(F)cccc2Cl)C(n2cncn2)C(O)=C1C1NCCc2ccccc21` (stereo not drawn), the Potency was “inactive”.
With `NS(=O)(=O)c1ccc(CCNC(=O)CCCCCn2c(=O)[nH]c3ccccc3c2=O)cc1` the Potency was “inactive”.
With `O=C(Nc1cccnc1Cl)c1cc(-c2ccccc2O)on1` the Potency was “inactive”.
With `Cc1nc2sccn2c(=O)c1S(=O)(=O)NCCc1ccccc1` the Potency was “inactive”.
For `COc1ccc(CCN=C2SCC(=O)N2C)cc1OC`, the Potency was “inactive”.
For `CCOC(=O)CNc1nc2ccccc2n2c(C)nnc12`, the Potency was “inactive”.
For `CCOc1ccc(NS(=O)(=O)c2ccc(C(=O)NCC(c3ccccc3OC)N3CCCC3)cc2)cc1` (stereo not drawn), the Potency was 18.4 µM (active).
With `O=S(=O)(c1ccc(F)cc1)n1ccc(-c2cnc(-c3ccccc3)s2)n1` the Potency was “inactive”.
In the case of `Cc1ccc(S(=O)(=O)N(C)C)cc1NC(=O)c1n[nH]c(=O)c2ccccc12`, the Potency is reported as 23.1 µM (active).
For `Cc1ccccc1C(=O)NCCN=C1NS(=O)(=O)c2ccccc21`, the Potency was “inactive”.
In the case of `COc1cc(OC)c(/C=C/c2ccnc3ccccc23)c(OC)c1`, the Potency is reported as 8.91 µM (active).
For `COC(=O)C1(C)NC(c2ccc(F)cc2)C2C(=O)N(c3ccccc3)C(=O)C21` (stereo not drawn), the Potency was “inactive”.
For `CC(NC(=O)COC(=O)Cn1cc(C(F)(F)F)ccc1=O)c1ccccc1` (stereo not drawn), the Potency was “inactive”.
For `Cc1nc2cc(NC(=O)[C@@H]3C[C@@H](Sc4ccccn4)CN3Cc3ccccc3C)ccc2s1`, the Potency was “inactive”.
For `CCCCCCCC(=O)OC(CN1CCCCCC1)CN1CCCC1=O` (stereo not drawn), the Potency was “inactive”.
In the case of `COc1cc(OC)cc(-c2c(C#Cc3ccsc3)c3cc(-c4ccc(SC)cc4)ccc3n2C)c1`, the Potency is reported as “inactive”.
With `c1ccc(-c2cn3c(n2)CCc2ccc4cccnc4c2-3)cc1` the Potency was 16.4 µM (active).
With `O=C(CNC(=O)c1ccco1)OCC(=O)c1ccccc1` the Potency was “inactive”.
In the case of `CCCCn1c(=S)[nH]c2ncccc2c1=O`, the Potency is reported as “inactive”.
With `O=C(COC(=O)c1ccc(F)cc1)Nc1nc2ccc([N+](=O)[O-])cc2s1` the Potency was “inactive”.
For `CC1CCc2sc(C(=O)N/N=C/C3CCCCC3)cc2C1` (stereo not drawn), the Potency was “inactive”.
In the case of `CCOC(=O)c1c(C)[nH]c(C)c1S(=O)(=O)NCC(=O)NCc1cccc(C)c1`, the Potency is reported as “inactive”.
With `Cn1c(CSCC(=O)Nc2ccccc2)nnc1SCc1ccccc1` the Potency was “inactive”.
For `CCC(C)(C)NC(=O)C(c1ccc(O)cc1)N(C(=O)Cn1nnc2ccccc21)c1ccc(NC(C)=O)cc1` (stereo not drawn), the Potency was “inactive”.
For `O=C(CCc1ccc(O)cc1)NN=Cc1cc(Br)ccc1O`, the Potency was 5.8 µM (active).
With `Cc1nn(Cc2ccccc2)c(C)c1C(=O)NCCCN1CCCC1=O` the Potency was “inactive”.
In the case of `Cc1nnc(SCC(=O)NCCOc2ccc(Cl)cc2)n1-c1ccccc1`, the Potency is reported as “inactive”.
For `O=C(O)c1ccc2c3c(cccc13)C(=O)N(OS(=O)(=O)c1ccccc1)C2=O`, the Potency was “inactive”.
In the case of `Cc1ccccc1NC(=O)c1cc(S(=O)(=O)Nc2cccc(C(=O)O)c2)ccc1Cl`, the Potency is reported as “inactive”.
With `CC(C)=CCC/C(C)=C/CC/C(C)=C/CC/C(C)=C/CO` the Potency was “inactive”.
In the case of `COc1cccc(-c2cc(C(=O)N/N=C/c3ccc(OC)c(COC(C)=O)c3)c3ccccc3n2)c1`, the Potency is reported as 2.06 µM (active).
With `COc1ccc(S(=O)(=O)N2CCOC2CNC(=O)C(=O)NCc2ccncc2)cc1OC` (stereo not drawn) the Potency was “inactive”.
For `CCC(=O)Nc1nc(OC)cc(OC)n1`, the Potency was “inactive”.
In the case of `CCCC(C(=O)N1CCOCC1)N1C(=O)C2C3C=CC(C3)C2C1=O` (stereo not drawn), the Potency is reported as “inactive”.
For `COc1ccc(C)cc1NC(=O)NCc1ccccn1`, the Potency was “inactive”.
With `Cc1ccc(C(=O)CCC(=O)N(C)CC(=O)Nc2c(Cl)cccc2Cl)cc1` the Potency was “inactive”.
For `COC(=O)c1cc(NC(=O)c2nn(C)c(=O)c3ccccc23)cc(C(=O)OC)c1`, the Potency was 6.51 µM (active).
With `Nc1ccc(SCCN2C(=O)c3ccccc3C2=O)cc1` the Potency was “inactive”.
With `CCNC(=O)C1(C)CCCN(C(=O)c2c(C)noc2C)C1` (stereo not drawn) the Potency was “inactive”.
For `C=C(C)CNC(=S)N/N=C/c1ccccc1OCC(=O)O`, the Potency was “inactive”.
In the case of `CC(=O)c1ccc(S(=O)(=O)N2CCC(Oc3ccc(-n4cnnn4)cc3)CC2)cc1`, the Potency is reported as “inactive”.
With `COC(C(=O)NCc1ccccc1C)c1ccccc1` (stereo not drawn) the Potency was “inactive”.
In the case of `Cc1cc(N/N=C\c2ccc(Br)cc2)nc(-n2nc(C)cc2C)n1`, the Potency is reported as 2.91 µM (active).
For `CC1CCCN(C(=O)Cn2c(=O)oc3ccccc32)C1` (stereo not drawn), the Potency was “inactive”.
With `Cc1oc(-c2ccccc2F)nc1CS(=O)CC(=O)NCCN1CCCCC1C` (stereo not drawn) the Potency was “inactive”.
For `COc1ccc(S(=O)(=O)N(CC(=O)N/N=C/c2ccc(C(=O)O)cc2)Cc2ccccc2)cc1OC`, the Potency was “inactive”.
With `CC(=O)Nc1ccc(/C=N/NC(=O)c2cccs2)cc1` the Potency was “inactive”.
With `CCCC[C@@H]1CN=C(N)N1CCc1cccc(F)c1` the Potency was 5.8 µM (active).
In the case of `CCOC(=O)CSc1nc2ccc(C)cc2[nH]1`, the Potency is reported as “inactive”.
In the case of `C[C@@H]1NS(=O)(=O)c2cc(Cl)ccc2O[C@@H]1c1ccccc1`, the Potency is reported as “inactive”.
In the case of `O=C(NCCc1ccc(Cl)cc1)C1CCCN1C(=O)NCc1ccccc1` (stereo not drawn), the Potency is reported as “inactive”.
For `COC(=O)c1ccc(Nc2ncnc3sccc23)cc1`, the Potency was “inactive”.
In the case of `O=C1CCCN1CCCNc1ncnc2c1[nH]c1ccccc12`, the Potency is reported as “inactive”.
For `Cc1ccc(Cl)cc1-c1ccc(/C=N/n2cnnc2)o1`, the Potency was “inactive”.
In the case of `Cc1cc(C)cc(NC(=O)C2CCN(c3nc(C)cc(C)n3)CC2)c1`, the Potency is reported as “inactive”.
With `CCOC(=O)C1CCN(c2csc3ccc(C)cc3c2=O)CC1` the Potency was “inactive”.
For `CC[C@]12c3[nH]c4cc(CCC(=O)N(C)C)ccc4c3CCN1C(=O)[C@@H](CC(=O)NCc1ccco1)C[C@@H]2C(=O)N1CCN(C(=O)c2ccco2)CC1`, the Potency was “inactive”.
In the case of `O=C(CN(CC1CCCO1)C(=O)CNS(=O)(=O)c1ccc(F)cc1)NCc1ccco1` (stereo not drawn), the Potency is reported as “inactive”.
In the case of `CCOC(=O)c1sc(=NC(=O)/C=C/c2cccs2)n(C)c1C`, the Potency is reported as “inactive”.
In the case of `CNC(=O)COc1ccc(S(=O)(=O)Nc2ccccc2)cc1`, the Potency is reported as “inactive”.
In the case of `COc1ccc(S(=O)(=O)c2c[nH]c(=S)[nH]c2=O)cc1Cl`, the Potency is reported as “inactive”.
With `CN(C)C(=O)CSc1n[nH]c(-c2ccco2)n1` the Potency was “inactive”.
In the case of `C[C@H]1CN([C@@H](C)CO)S(=O)(=O)c2ccc(Br)cc2O[C@H]1CN(C)C(=O)c1cnccn1`, the Potency is reported as “inactive”.
For `CC1(C)C(C=C(Cl)Cl)C1C(=O)NC(O)C(=O)c1ccccc1` (stereo not drawn), the Potency was “inactive”.
In the case of `COc1ccc(/C=N/NC(=O)c2ccc3c(c2)OCCO3)c(OC)c1`, the Potency is reported as “inactive”.
With `CC(=O)C1(C)N(O)C(C)(C)C(c2cccs2)=[N+]1[O-]` (stereo not drawn) the Potency was “inactive”.
With `Cc1ccc(CN2CCC(n3nccc3NC(=O)CCCc3ccccc3)CC2)o1` the Potency was “inactive”.
With `COc1ccc(C2CC(=O)Nc3sc(=N)c4c(N)c(C#N)c(N)nc4c32)cc1OC` (stereo not drawn) the Potency was “inactive”.
In the case of `COc1ccc2nc(N3CCCC(O)C3)c(C#N)cc2c1` (stereo not drawn), the Potency is reported as “inactive”.
For `O=C(NCCCn1ccnc1)c1cc(-c2ccccc2)on1`, the Potency was 7.31 µM (active).
In the case of `CCCCCCSc1nsc(N)n1`, the Potency is reported as “inactive”.
In the case of `COC(C(=O)Nc1ccc(C(C)=O)cc1)c1ccccc1` (stereo not drawn), the Potency is reported as “inactive”.
In the case of `Brc1ccccc1C1N=C(c2ccccc2)NO1` (stereo not drawn), the Potency is reported as “inactive”.
With `COc1ccc(CNC(=O)CN(Cc2ccc(Cl)cc2)S(C)(=O)=O)cc1` the Potency was “inactive”.
In the case of `CCC(CC)c1nnc(NC(=O)C2=COCCO2)s1`, the Potency is reported as “inactive”.
With `Cc1ccc(C(=O)Cn2cc([N+](=O)[O-])nc2C)cc1` the Potency was “inactive”.
For `COc1ccc(CNc2nccs2)cc1`, the Potency was “inactive”.
With `NS(=O)(=O)c1ccc2nc(NC(=O)CS(=O)(=O)c3ccc(F)cc3)sc2c1` the Potency was “inactive”.
With `CN(CC#CCC(c1ccccc1)c1ccccc1)C(C)(C)C` the Potency was 17.8 µM (active).
For `CC1CCN(S(=O)(=O)c2ccc(S(=O)(=O)NCc3cccnc3)cc2)CC1`, the Potency was “inactive”.
In the case of `CC(C)CCNC(=O)c1cccnc1Sc1ccccc1`, the Potency is reported as “inactive”.
Potency means the concentration at half of the fitted maximal effect.
